The supplement of paper PMC9262897, “Low-cost anti-mycobacterial drug discovery using engineered E. coli” (Nature Communications, 2022)
Counter-ions that a name gives are not always drawn. ± gives the standard deviation of the averaged measurements.

Assays:
Assay in all cases: growth (OD600 after 10 h); higher = more growth (less inhibition)
[1] = tested on: E. coli TESEC Alr+ wild-type control; conditions: compound 0.1 mM; raw OD600 reference: median of DMSO wells 0.241, cell-free background 0.041
Procedure: (§1)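 TESEC Mtb Alr E. coli, or the Alr+ wild-type control, in 384-well plates with Prestwick library compounds at 0.1 mM and 1% DMSO, across arabinose induction levels of 1E3 to 1E7 nM. Growth is read as OD600 after 10 h at 37 °C in triplicate biological replicates.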

E. coli TESEC Mtb Alr [2] = conditions: compound 0.1 mM
Procedure: as §1

E. coli TESEC Mtb Asd = conditions: compound 0.1 mM
Procedure: (§2)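 TESEC E. coli strains in which the native enzyme is deleted and replaced by arabinose-inducible Mtb Asd, DapB, CysH or TrpD, each grown in its selective medium. Strains were screened against the Prestwick library at 0.1 mM and 1% DMSO in 384-well format at low and high arabinose induction. Growth is read as OD600 after 10 h in triplicate.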

E. coli TESEC Mtb DapB = conditions: compound 0.1 mM
Procedure: as §2

E. coli TESEC Mtb Alr [3] = conditions: compound 0.1 mM; remark: listed apart in the source
Procedure: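 TESEC Mtb Alr E. coli (ΔaraC ΔtolC ΔentC Δalr ΔdadX, arabinose-inducible Mtb Alr) or the Alr+ wild-type control strain, grown in defined M9-fructose medium without D-alanine in 96-well plates with Prestwick library compounds at 0.1 mM and 1% DMSO. Low Alr induction is 0.1 µM arabinose and high induction is 10 mM arabinose.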

[4] = arabinose 1000 nM, raw OD600 reference: median of DMSO wells 0.294, cell-free background 0.041
[5] = arabinose 10000 nM, raw OD600 reference: median of DMSO wells 0.264, cell-free background 0.041
[6] = arabinose 100000 nM, raw OD600 reference: median of DMSO wells 0.201, cell-free background 0.041
[7] = arabinose 1000000 nM, raw OD600 reference: median of DMSO wells 0.193, cell-free background 0.041
[8] = arabinose 10000000 nM, raw OD600 reference: median of DMSO wells 0.146, cell-free background 0.041
[9] = arabinose induction (level): High, raw OD600 reference: median of DMSO wells 0.331, cell-free background 0.041
[10] = arabinose induction (level): Low, raw OD600 reference: median of DMSO wells 0.417, cell-free background 0.041
[11] = arabinose induction (level): High, raw OD600 reference: median of DMSO wells […], cell-free background 0.041
[12] = arabinose induction (level): Low, raw OD600 reference: median of DMSO wells 0.227, cell-free background 0.041
[13] = arabinose 100 nM, raw OD600 reference: median of DMSO wells 0.413, cell-free background 0.052
[14] = arabinose 10000000 nM, raw OD600 reference: median of DMSO wells […], cell-free background 0.052

## CC(C)C(=O)Nc1ccc([N+](=O)[O-])c(C(F)(F)F)c1 [Flutamide]
[1]
  growth: 0.191 ± 0.0072
E. coli TESEC Mtb Alr [2]; [4]
  growth: 0.189 ± 0.0088
E. coli TESEC Mtb Alr [2]; [5]
  growth: 0.161 ± 0.0036
E. coli TESEC Mtb Alr [2]; [6]
  growth: 0.203 ± 0.0051
E. coli TESEC Mtb Alr [2]; [7]
  growth: 0.0619 ± 0.00076
E. coli TESEC Mtb Alr [2]; [8]
  growth: 0.0856 ± 0.0029
E. coli TESEC Mtb Asd; [9]
  growth: 0.156 ± 0.024
E. coli TESEC Mtb Asd; [10]
  growth: 0.165 ± 0.01
E. coli TESEC Mtb DapB; [11]
  growth: 0.177 ± 0.013
E. coli TESEC Mtb DapB; [12]
  growth: 0.218 ± 0.039
E. coli TESEC Mtb Alr [3]; [13]
  growth: 0.383 ± 0.036
E. coli TESEC Mtb Alr [3]; [14]
  growth: 0.16 ± 0.036

## O=C(O)Cc1ccccc1Nc1c(Cl)cccc1Cl [Diclofenac sodium]
[1]
  growth: 0.1279 ± 0.00065
E. coli TESEC Mtb Alr [2]; [4]
  growth: 0.137 ± 0.0017
E. coli TESEC Mtb Alr [2]; [5]
  growth: 0.132 ± 0.0064
E. coli TESEC Mtb Alr [2]; [6]
  growth: 0.149 ± 0.006
E. coli TESEC Mtb Alr [2]; [7]
  growth: 0.103 ± 0.004
E. coli TESEC Mtb Alr [2]; [8]
  growth: 0.131 ± 0.0017
E. coli TESEC Mtb Asd; [9]
  growth: 0.172 ± 0.014
E. coli TESEC Mtb Asd; [10]
  growth: 0.179 ± 0.01
E. coli TESEC Mtb DapB; [11]
  growth: 0.166 ± 0.0086
E. coli TESEC Mtb DapB; [12]
  growth: 0.172 ± 0.014
E. coli TESEC Mtb Alr [3]; [13]
  growth: 0.329 ± 0.037
E. coli TESEC Mtb Alr [3]; [14]
  growth: 0.214 ± 0.015

## CCCCOc1cc(C(=O)NCCN(CC)CC)c2ccccc2n1 [Dibucaine]
[1]
  growth: 0.216 ± 0.016
E. coli TESEC Mtb Alr [2]; [4]
  growth: 0.281 ± 0.0065
E. coli TESEC Mtb Alr [2]; [5]
  growth: 0.26283 ± 0.00023
E. coli TESEC Mtb Alr [2]; [6]
  growth: 0.208 ± 0.0075
E. coli TESEC Mtb Alr [2]; [7]
  growth: 0.154 ± 0.0091
E. coli TESEC Mtb Alr [2]; [8]
  growth: 0.174 ± 0.0038
E. coli TESEC Mtb Asd; [9]
  growth: 0.239 ± 0.058
E. coli TESEC Mtb Asd; [10]
  growth: 0.3947 ± 0.0033
E. coli TESEC Mtb DapB; [11]
  growth: 0.184 ± 0.016
E. coli TESEC Mtb DapB; [12]
  growth: 0.25 ± 0.025
E. coli TESEC Mtb Alr [3]; [13]
  growth: 0.415 ± 0.0019
E. coli TESEC Mtb Alr [3]; [14]
  growth: 0.321 ± 0.025

## OCCN1C[C@H](O)[C@@H](O)[C@H](O)[C@H]1CO [Miglitol]
[1]
  growth: 0.243 ± 0.0029
E. coli TESEC Mtb Alr [2]; [4]
  growth: 0.285 ± 0.0045
E. coli TESEC Mtb Alr [2]; [5]
  growth: 0.26 ± 0.0085
E. coli TESEC Mtb Alr [2]; [6]
  growth: 0.204 ± 0.02
E. coli TESEC Mtb Alr [2]; [7]
  growth: 0.184 ± 0.0057
E. coli TESEC Mtb Alr [2]; [8]
  growth: 0.145 ± 0.0034
E. coli TESEC Mtb Asd; [9]
  growth: 0.358 ± 0.084
E. coli TESEC Mtb Asd; [10]
  growth: 0.42 ± 0.084
E. coli TESEC Mtb DapB; [11]
  growth: 0.207 ± 0.031
E. coli TESEC Mtb DapB; [12]
  growth: 0.223 ± 0.029
E. coli TESEC Mtb Alr [3]; [13]
  growth: 0.406 ± 0.011
E. coli TESEC Mtb Alr [3]; [14]
  growth: 0.324 ± 0.051

## CCOC(=O)C1=C(COCCN)NC(C)=C(C(=O)OC)C1c1ccccc1Cl (centres undefined) [Amlodipine]
[1]
  growth: 0.231 ± 0.0038
E. coli TESEC Mtb Alr [2]; [4]
  growth: 0.2004 ± 0.0019
E. coli TESEC Mtb Alr [2]; [5]
  growth: 0.23 ± 0.022
E. coli TESEC Mtb Alr [2]; [6]
  growth: 0.179 ± 0.0029
E. coli TESEC Mtb Alr [2]; [7]
  growth: 0.0929 ± 0.0035
E. coli TESEC Mtb Alr [2]; [8]
  growth: 0.104 ± 0.0021
E. coli TESEC Mtb Asd; [9]
  growth: 0.132 ± 0.0075
E. coli TESEC Mtb Asd; [10]
  growth: 0.136 ± 0.0072
E. coli TESEC Mtb DapB; [11]
  growth: 0.155 ± 0.077
E. coli TESEC Mtb DapB; [12]
  growth: 0.205 ± 0.017
E. coli TESEC Mtb Alr [3]; [13]
  growth: 0.398 ± 0.0055
E. coli TESEC Mtb Alr [3]; [14]
  growth: 0.282 ± 0.011

## CCN(CC)CCOC(=O)C(Cc1cccc2ccccc12)CC1CCCO1 (centres undefined) [Nafronyl oxalate]
[1]
  growth: 0.15 ± 0.0052
E. coli TESEC Mtb Alr [2]; [4]
  growth: 0.219 ± 0.0043
E. coli TESEC Mtb Alr [2]; [5]
  growth: 0.255 ± 0.014
E. coli TESEC Mtb Alr [2]; [6]
  growth: 0.157 ± 0.0057
E. coli TESEC Mtb Alr [2]; [7]
  growth: 0.0991 ± 0.0023
E. coli TESEC Mtb Alr [2]; [8]
  growth: 0.151 ± 0.0053
E. coli TESEC Mtb Asd; [9]
  growth: 0.127 ± 0.0055
E. coli TESEC Mtb Asd; [10]
  growth: 0.309 ± 0.11
E. coli TESEC Mtb DapB; [11]
  growth: 0.184 ± 0.019
E. coli TESEC Mtb DapB; [12]
  growth: 0.174 ± 0.008
E. coli TESEC Mtb Alr [3]; [13]
  growth: 0.407 ± 0.0062
E. coli TESEC Mtb Alr [3]; [14]
  growth: 0.293 ± 0.015

## COC(=O)[C@@H]1[C@H]2C[C@H]3c4[nH]c5ccccc5c4CCN3C[C@@H]2CC[C@@H]1O [Yohimbine hydrochloride]
[1]
  growth: 0.217 ± 0.0081
E. coli TESEC Mtb Alr [2]; [4]
  growth: 0.28 ± 0.007
E. coli TESEC Mtb Alr [2]; [5]
  growth: 0.265 ± 0.0075
E. coli TESEC Mtb Alr [2]; [6]
  growth: 0.176 ± 0.011
E. coli TESEC Mtb Alr [2]; [7]
  growth: 0.142 ± 0.0078
E. coli TESEC Mtb Alr [2]; [8]
  growth: 0.142 ± 0.0022
E. coli TESEC Mtb Asd; [9]
  growth: 0.163 ± 0.031
E. coli TESEC Mtb Asd; [10]
  growth: 0.318 ± 0.074
E. coli TESEC Mtb DapB; [11]
  growth: 0.166 ± 0.01
E. coli TESEC Mtb DapB; [12]
  growth: 0.19 ± 0.012
E. coli TESEC Mtb Alr [3]; [13]
  growth: 0.409 ± 0.011
E. coli TESEC Mtb Alr [3]; [14]
  growth: 0.343 ± 0.031
